Compound activity deposited in PubChem by The Scripps Research Institute Molecular Screening Center.
AHR activator – AHR activators, primary screen, cell-based, luminescence, luciferase reporter, human | Aryl hydrocarbon receptor (Homo sapiens), P35869 | AHR-responsive luciferase reporter cells | activation, % at 5 µM | actives 2.5% (n = 320,000) | AID 2796, 2010; in the data active means activation above about 47%
DAX1 inh-1 – DAX1 (NR0B1) inhibitors, primary screen, cell-based, HEK293, Gal4-DAX1, luciferase luminescence; HEK293 Gal4-DAX1 luciferase reporter; actives 0.99% (n = 340,000); inhibition, % at 6.75 µM; Nuclear receptor subfamily 0 group B member 1 (Homo sapiens), P51843;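 active means inhibition above the mean over all tested compounds plus 3 SD, cut at about 4.2% in these data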;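 further: inhibition shows as a rise in luminescence from relieved DAX1 repression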
hgDAF-12 ag – H. glycines DAF-12 receptor agonists, primary screen, cell-based, luminescence, HEK293, GAL4 fusion, UAS-luciferase | activation, % at 6.8 µM | actives 1.8% (n = 370,000) | HEK293 GAL4-hgDAF12 UAS-luciferase reporter, agonist luminescence; normalized to butyrate control | Nuclear hormone receptor DAF-12 (Heterodera glycines), GAL4 fusion;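 active means activation above a cutoff set at the mean of all screened compounds plus 3 SD, cut at about 10% in these data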
DAX1 inh-2 – DAX1 (NR0B1) inhibitors on StAR promoter, primary screen, cell-based, luminescence, SF-1 (NR5A1), full-length DAX-1; actives 1.1% (n = 370,000); inhibition, % at 6.8 µM; HEK293T StAR-luciferase reporter, SF-1/DAX-1 repression relief; AID 652010, 2013;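 active means inhibition above the mean over all tested compounds plus 3 SD, cut at about 3.6% in these data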;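 further: higher inhibition means more luminescence from relief of DAX-1 repression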
hcDAF-12 act – H. contortus DAF-12 nuclear receptor activators, primary screen, cell-based, luminescence, HEK293, lit1-tk-luc reporter | HEK293 hcDAF-12 lit1-tk-luc reporter; 0% DMSO, 100% Δ7-dafachronic acid | activation, % at 6.8 µM | actives 1.4% (n = 370,000);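 active means activation above the mean of all tested compounds plus 3 SD, cut at about 5.5% in these data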
ssDAF-12 act – S. stercoralis DAF-12 nuclear receptor activators, primary screen, cell-based, luminescence, HEK293, GRIP1 co-expression, lit1-tk-luc; Nuclear hormone receptor DAF-12 (Strongyloides stercoralis); HEK293 ssDAF-12/GRIP1 lit1-tk-luc reporter; % of 3 µM dafachronic acid response; activation, % at 6.8 µM; actives 1% (n = 370,000);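 active means activation above the mean over all tested compounds plus 3 SD, cut at about 0.9% in these data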
DAX1 conf – DAX1 (NR0B1) inhibitors relieving SF-1 repression, confirmation, cell-based, luminescence, HEK293T, full-length DAX-1, SF-1 activated StAR promoter; actives 87% (n = 2,400); AID 652134, 2013; inhibition, % at 6.8 µM; HEK293T StAR-promoter luciferase reporter, SF-1/DAX-1 repression; shares compounds with DAX1 inh-2;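 active means inhibition above the average of every tested compound plus 3 SD, cut at about 3.8% in these data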
Target sequence (P51843 whole entry, looked up): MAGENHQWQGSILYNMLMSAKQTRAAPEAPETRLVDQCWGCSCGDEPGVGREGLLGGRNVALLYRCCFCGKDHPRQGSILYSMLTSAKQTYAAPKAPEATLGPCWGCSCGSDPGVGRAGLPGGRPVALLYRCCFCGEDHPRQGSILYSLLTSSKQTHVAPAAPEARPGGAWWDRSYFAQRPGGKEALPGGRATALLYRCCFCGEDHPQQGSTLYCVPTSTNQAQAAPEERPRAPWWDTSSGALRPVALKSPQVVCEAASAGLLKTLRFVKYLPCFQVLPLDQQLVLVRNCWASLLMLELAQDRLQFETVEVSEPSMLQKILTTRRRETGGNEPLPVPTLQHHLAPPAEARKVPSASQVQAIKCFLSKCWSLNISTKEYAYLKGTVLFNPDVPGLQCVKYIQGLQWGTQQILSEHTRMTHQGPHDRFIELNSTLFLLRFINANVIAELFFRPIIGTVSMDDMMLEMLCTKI
SF1 AF2mut Luc – StAR reporter signal changes without DAX1, counter-screen for DAX1 inhibitor project, cell-based, luminescence, AF-2 mutant SF-1, transactivation; AID 652136, 2013; HEK293 StAR-luciferase, SF-1 AF2 mutant; inhibition, % at 6.8 µM; shares compounds with DAX1 inh-2; actives 78% (n = 2,400);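 active means inhibition above the mean of all tested compounds plus 3 SD, cut at about 3% in these data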
LXRb hcDAF ctr – LXR agonists, Gal4 luciferase reporter, confirmation, counter-screen for hcDAF-12 agonist project, cell-based, luminescence, HEK293, H. contortus campaign; shares compounds with hcDAF-12 act; HEK293 Gal4-LXR tk-luc reporter, 24 h; normalized: DMSO 0%, positive control 100%; activation, % at 6.8 µM; 3,400 tested, under 10 active; AID 743027, 2013;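 active means mean percent activation of the reporter above a cutoff set as the average over tested compounds plus their standard deviation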
hcDAF12 ag – H. contortus DAF-12 receptor agonists, confirmation, cell-based, luminescence, HEK293, lit1-tk-luc, triplicate; shares compounds with hcDAF-12 act; HEK293 hcDAF-12 lit1-tk-luc reporter; % of Δ7-dafachronic acid response; activation, % at 6.8 µM; actives 61% (n = 3,400); AID 743032, 2013;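 active means mean activation across triplicate tests above the threshold derived from the earlier primary screen, cut at about 5.5% in these data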
hgDAF12 conf – H. glycines DAF-12 receptor agonists, confirmation, cell-based, luminescence, HEK293, GAL4-LBD fusion; shares compounds with hgDAF-12 ag; activation, % at 6.8 µM; actives 80% (n = 3,300); HEK293 GAL4-hgDAF12 luciferase reporter, agonist mode; percent of butyrate response;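 active means mean activation over triplicate wells above the hit cutoff derived from the earlier primary screen, cut at about 11% in these data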
LXR ag 2 – LXR agonists, Gal4 luciferase reporter, confirmation, counter-screen for hgDAF-12 agonist project, cell-based, luminescence, HEK293, H. glycines campaign | shares compounds with hgDAF-12 ag | 24 h | activation, % at 6.8 µM | 3,300 tested, under 10 active | AID 743051, 2013;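 active means mean activation of the triplicate above a set limit carried over from the primary screen, none filed active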
Each line names hits and unclear results; the compound was inactive in the other large screens (follow-up assays come after a bar, where shown). The list is not random: actives were taken first. Their share in the collection is about 5.7%.

Nc1ccc2c(c1)C(=O)c1ccccc1C2=O	hgDAF-12 ag 17, DAX1 inh-2 10, hcDAF-12 act 7.3 | DAX1 conf 7.2 | SF1 AF2mut Luc 5.0 | LXRb hcDAF ctr inactive | hcDAF12 ag inactive | hgDAF12 conf 18 | LXR ag 2 inactive
O=C(CSc1nc2c(cnn2-c2ccccc2)c(=O)[nH]1)N1CCCCC1	none
Cc1ccc2nc(-c3cccc(N)c3)oc2c1	hgDAF-12 ag 15, DAX1 inh-2 5.4, hcDAF-12 act 6.4 | DAX1 conf 15 | SF1 AF2mut Luc 6.8 | hgDAF12 conf 16 | LXR ag 2 inactive
COC(=O)c1ccc2nc(C)c(C)nc2c1	none
COc1ccc(C(=O)COC(=O)c2c(-c3ccccc3)noc2C)c(OC)c1	none
NS(=O)(=O)c1cccc(NC(=O)COC(=O)c2ccccc2SCC(=O)N2CCCC2)c1	none
CCOc1cccc(-c2cnc3cccnn23)c1	hgDAF-12 ag 21, DAX1 inh-2 6.1 (no result: AHR activator, DAX1 inh-1) | DAX1 conf 7.1 | SF1 AF2mut Luc 5.1 | hgDAF12 conf 16 | LXR ag 2 inactive
Cc1c(C(=O)Nc2ccccc2)csc1-c1ccccc1	hgDAF-12 ag 20, DAX1 inh-2 6.0, hcDAF-12 act 8.1, ssDAF-12 act 1.7 | DAX1 conf 16 | SF1 AF2mut Luc 5.6 | LXRb hcDAF ctr inactive | hcDAF12 ag 6.5 | hgDAF12 conf 25 | LXR ag 2 inactive
COc1ccc(C(=O)Nc2nccs2)cc1[N+](=O)[O-]	none
CCN1CCN(c2ccc(NC(=O)c3ccco3)cc2)CC1	hgDAF-12 ag 13.6, DAX1 inh-2 8.0 | DAX1 conf 4.9 | SF1 AF2mut Luc 5.4 | hgDAF12 conf 13.4 | LXR ag 2 inactive
O=C(NNC(=O)c1cc2ccccc2o1)c1ccc(F)cc1	none (no result: AHR activator)
COc1ccc(CN2C[C@H](COCc3ccccc3)Oc3cccc(F)c3S2(=O)=O)cc1	none (no result: AHR activator, DAX1 inh-1)
Cn1c(NC(=O)CCC2CCCCC2)cc(=O)n(C)c1=O	hgDAF-12 ag 14, DAX1 inh-2 5.6 | DAX1 conf 12 | SF1 AF2mut Luc 6.0 | hgDAF12 conf 12 | LXR ag 2 inactive
COc1ccc(-c2csc(N3C(=O)CNC3=S)n2)cc1	hgDAF-12 ag 16.9, DAX1 inh-2 5.5, hcDAF-12 act 8.2, ssDAF-12 act 1.1 | DAX1 conf 14.3 | SF1 AF2mut Luc 6.6 | LXRb hcDAF ctr inactive | hcDAF12 ag 8.8 | hgDAF12 conf 15.6 | LXR ag 2 inactive
Cc1ccc(NC(=S)N2CCC(c3ccccc3)C2)c(Cl)c1 (stereo not drawn)	hgDAF-12 ag 19, DAX1 inh-2 5.1, ssDAF-12 act 1.1 | DAX1 conf 11 | SF1 AF2mut Luc 4.8 | hgDAF12 conf 13 | LXR ag 2 inactive
O=C(NNC(=O)c1ccc(NC(=O)c2ccccc2)cc1)c1ccc(F)cc1	none
Cc1ccc(-c2cnc3c(Cl)c(C)nn3c2)cc1	hgDAF-12 ag 24, DAX1 inh-2 6.6 | DAX1 conf inactive | SF1 AF2mut Luc inactive | hgDAF12 conf 18 | LXR ag 2 inactive
CC(C)C[C@@H]1COc2cccc(NCCO)c2S(=O)(=O)N1	none (no result: AHR activator, DAX1 inh-1)
CC1CCc2c(sc(NC(=O)C3=COCCO3)c2C(N)=O)C1 (stereo not drawn)	hgDAF-12 ag 15, DAX1 inh-2 5.7, hcDAF-12 act 8.7, ssDAF-12 act 1.4 | DAX1 conf 12 | SF1 AF2mut Luc 6.5 | LXRb hcDAF ctr inactive | hcDAF12 ag inactive | hgDAF12 conf 19 | LXR ag 2 inactive
COc1ccc2nc(N3CCOCC3)cc(C)c2c1	hgDAF-12 ag 16.6, DAX1 inh-2 5.8 | DAX1 conf 12.2 | SF1 AF2mut Luc 6.3 | hgDAF12 conf 14.2 | LXR ag 2 inactive
COc1ccc(C(=O)COC(=O)[C@H](C)NS(=O)(=O)c2ccc(NC(C)=O)cc2)cc1OC	none (no result: AHR activator)
C[C@@H]1CN([C@@H](C)CO)C(=O)c2cc(NC(=O)CCC(F)(F)F)ccc2O[C@H]1CN(C)S(=O)(=O)c1ccc(Cl)cc1	none
COc1ccc(OCCNC(=O)c2ccccc2Cl)cc1	none
